Six compounds from PubChem BioAssay can be followed below.

The target of one experiment is Albumin (Bos taurus) (UniProt P02769). Put plainly: compounds binding labelled BSA control protein – biochemical, small-molecule microarray, Alexa647 label, 635/667 nm fluorescence, artefact control for SMM control protein annotation, profiling panel (AID 1118).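 Note: score merges 667 nm emission intensity and signal-to-noise per printed compound spot.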 The settings on record: BSA-A647 binding, fluorescence 635 nm, higher = more signal.
The nature of experiment [1]: probe aXIP binding to arrayed compounds – biochemical, NeuroSMM set, 635/667 nm fluorescence, primary screen (AID 1119).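 Note: probe is the protein aXip251-270 applied at 1 µg/mL to compound-printed slides; binding of probe to printed compounds measured as 667 nm fluorescence plus signal to noise.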 The settings on record: small-molecule microarray, higher = more signal, called active from +8 up or from −8 down.
A short description of experiment [2]: probe aNOTCH3 binding on compound microarray – biochemical, small-molecule microarray, 635/667 nm fluorescence, primary screen (AID 1120).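 Note: probe is a biotin-tagged antibody raised against NOTCH3 rather than NOTCH3 protein; score merges spot fluorescence near 667 nm with spot signal to noise.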 To be noted: higher = more signal.
Experiment [3] is described as follows: probe aNOTCH2 binding on compound microarray – biochemical, small-molecule microarray, 635/667 nm fluorescence, primary screen (AID 1121).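 Note: score merges feature fluorescence read at 667 nm with its signal to noise.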 The settings on record: higher = more signal.
For experiment [4], the target named is Carbonic anhydrase 2 (Homo sapiens) (UniProt P00918). Put plainly: compounds binding carbonic anhydrase 2 – biochemical, small-molecule microarray, Alexa647-labelled CAII, profiling panel (AID 1122). The settings on record: CAII-A647 binding fluorescence, higher = more signal.
The nature of experiment [5]: COS7 lysate on small-molecule microarray, probe aHis, 635 nm (AID 1123).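 Note: z-score combines 667nm fluorescence intensity with signal-to-noise per printed compound spot.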 To be noted: COS7 cell lysate, fluorescence, higher = more signal.
The nature of experiment [6]: probe aLAP1 signal on lysate-treated microarray – cell lysate, small-molecule microarray, COS7 lysate, primary screen (AID 1124).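 Note: lysate comes from COS7 cells expressing LAP1 and is applied at 0.3 µg/mL; score merges spot fluorescence near 667 nm with signal-to-noise over triplicate slides.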 The settings on record: probe aLAP1, fluorescence, higher = more signal.
The next experiment relates to Sam68 (KHDRBS1). Put plainly: compounds binding KHDRBS1 protein – biochemical, small-molecule microarray, 635 nm fluorescence, primary screen (AID 1125).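 Note: score merges 667 nm channel intensity with signal to noise over triplicate slides.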 To be noted: higher = more signal.
The test system of experiment [7] is Chordin-like protein 2 (CHRDL2). Put plainly: compounds binding chordin-like 2 – biochemical, small-molecule microarray, 635 nm fluorescence, primary screen (AID 1126).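 Note: printed compound slides probed with Chrdl2 protein at 4 µg/mL for 1 h at 4 C; score merges 667 nm emission intensity with signal to noise over three replicate slides.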 The settings on record: fluorescence 635 nm, higher = more signal.
Experiment [8] deals with Concanavalin-A (Canavalia ensiformis) (UniProt P02866). As to the kind of experiment: compounds binding concanavalin A lectin – biochemical, small-molecule microarray, Alexa647 label, 635 nm, artefact control for SMM control protein annotation, primary screen (AID 1127).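 Note: z combines 667 nm emission intensity with signal-to-noise across three replicate slides.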 The settings on record: ConA-A647 binding fluorescence, higher = more signal.
Experiment [9] can be described thus: compounds binding Alexa647 anti-His antibody – biochemical, small-molecule microarray, 635 nm fluorescence, artefact control for SMM control protein annotation, primary screen (AID 1128).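 Note: score merges feature fluorescence with signal-to-noise for each printed compound spot.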 The settings on record: higher = more signal.
The subject of experiment [10] is Human papillomavirus type 1a E7 protein (residues 1-88). As to the kind of experiment: HPV1a E7 small-molecule binders, primary screen, biochemical, small-molecule microarray, residues 1-88, 635 nm (AID 1129). To be noted: small-molecule microarray binding, fluorescence 635 nm; higher = more signal.
For experiment [11], the target named is Focal adhesion kinase 1 (Homo sapiens) (UniProt Q05397). As to the kind of experiment: PTK2 protein binding on printed compound slides – biochemical, small-molecule microarray, 635/667 nm fluorescence, BSA, DTT, primary screen (AID 1130).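 Note: composite of spot emission at 667 nm and signal to noise over triplicate slides.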 To be noted: 635 nm fluorescence, higher = more signal.
Experiment [12] relates to Fibrinogen (Alexa647-labelled). Put plainly: Alexa647-fibrinogen binding to printed small molecules – biochemical, small-molecule microarray, 635/667 nm fluorescence, artefact control for SMM control-protein annotation, profiling panel (AID 1131).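 Note: z-score merges 667 nm fluorescence with per-spot signal-to-noise over triplicate slides.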 The settings on record: fibrinogen-A647 binding fluorescence, higher = more signal.
Experiment [13] addresses Follistatin (Homo sapiens) (UniProt P19883). As to the kind of experiment: FST protein binding to printed compounds – biochemical, small-molecule microarray, 635/667 nm fluorescence, primary screen (AID 1132). The settings on record: 635 nm fluorescence, higher = more signal.
In experiment [14] the target is Fibroblast growth factor 2 (Homo sapiens) (UniProt P09038). Put plainly: basic fibroblast growth factor binding to printed compounds – biochemical, small-molecule microarray, 635/667 nm fluorescence, primary screen (AID 1133). To be noted: FGF2, fluorescence 635/667, higher = more signal.
The nature of experiment [15]: JC-1 mitochondrial potential readout, lung cancer cells – cell-based, A549, JC-1 fluorescence, basal, 24 h, 100 nL, profiling panel (AID 1138).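 Note: A549 lung adenocarcinoma cells under basal conditions with no added stimulus; test concentration not given here.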 To be noted: higher = more signal.
Another experiment deals with Lefty1. As to the kind of experiment: Lefty1 protein binding to printed compounds – biochemical, small-molecule microarray, 635/667 nm fluorescence, primary screen (AID 1139). The settings on record: fluorescence 635/667, higher = more signal.
Experiment [16] has as its system wheat germ agglutinin (Triticum aestivum), Alexa647-labelled. As to the kind of experiment: Alexa647-WGA lectin binding to printed small molecules – biochemical, small-molecule microarray, 635/667 nm fluorescence, artefact control for SMM control-protein annotation, profiling panel (AID 1140).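 Note: score merges 667 nm feature emission with signal to noise over triplicate slides.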 To be noted: WGA-A647 binding, 635 nm fluorescence, higher = more signal.

The target in experiment [17] is Luciferin 4-monooxygenase (Photinus pyralis) (UniProt P08659). As to the kind of experiment: inhibition of purified Photinus pyralis luciferase – biochemical, luminescence, purified enzyme, 2006 set, primary screen (AID 1141).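 Note: cell-free assay with purified firefly luciferase at 100 ng per well in PBS; test concentration not given here.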 The settings on record: purified firefly luciferase, SteadyGlo luminescence, 30 min; higher = more signal, called active from +8 up or from −8 down.

SMILES strings stand for the structures. The source made the active and inactive calls.

Concanavalin-A (Canavalia ensiformis), sequence (P02866 whole entry, looked up): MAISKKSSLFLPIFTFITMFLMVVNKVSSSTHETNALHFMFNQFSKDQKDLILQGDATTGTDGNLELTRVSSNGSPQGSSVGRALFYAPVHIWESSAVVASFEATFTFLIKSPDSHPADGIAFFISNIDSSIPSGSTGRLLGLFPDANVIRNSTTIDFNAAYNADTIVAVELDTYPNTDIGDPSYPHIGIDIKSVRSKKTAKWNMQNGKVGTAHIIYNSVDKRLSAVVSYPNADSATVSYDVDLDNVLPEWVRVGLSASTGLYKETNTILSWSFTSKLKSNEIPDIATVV
Luciferin 4-monooxygenase (Photinus pyralis), sequence (P08659 whole entry, looked up): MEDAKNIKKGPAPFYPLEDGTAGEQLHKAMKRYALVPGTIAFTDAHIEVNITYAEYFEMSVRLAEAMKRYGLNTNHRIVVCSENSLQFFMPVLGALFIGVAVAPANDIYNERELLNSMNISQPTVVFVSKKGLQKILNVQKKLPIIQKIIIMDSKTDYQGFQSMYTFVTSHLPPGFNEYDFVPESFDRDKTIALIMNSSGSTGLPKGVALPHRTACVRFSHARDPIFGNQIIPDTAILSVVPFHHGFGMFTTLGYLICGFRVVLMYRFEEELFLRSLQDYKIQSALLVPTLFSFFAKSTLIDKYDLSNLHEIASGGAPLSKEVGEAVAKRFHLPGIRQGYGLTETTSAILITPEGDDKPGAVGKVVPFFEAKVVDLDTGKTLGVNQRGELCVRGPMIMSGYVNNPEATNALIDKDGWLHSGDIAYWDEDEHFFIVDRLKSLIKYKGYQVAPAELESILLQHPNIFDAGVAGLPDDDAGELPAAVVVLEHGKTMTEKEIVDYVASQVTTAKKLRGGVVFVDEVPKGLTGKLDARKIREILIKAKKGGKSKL
Follistatin (Homo sapiens), sequence (P19883 whole entry, looked up): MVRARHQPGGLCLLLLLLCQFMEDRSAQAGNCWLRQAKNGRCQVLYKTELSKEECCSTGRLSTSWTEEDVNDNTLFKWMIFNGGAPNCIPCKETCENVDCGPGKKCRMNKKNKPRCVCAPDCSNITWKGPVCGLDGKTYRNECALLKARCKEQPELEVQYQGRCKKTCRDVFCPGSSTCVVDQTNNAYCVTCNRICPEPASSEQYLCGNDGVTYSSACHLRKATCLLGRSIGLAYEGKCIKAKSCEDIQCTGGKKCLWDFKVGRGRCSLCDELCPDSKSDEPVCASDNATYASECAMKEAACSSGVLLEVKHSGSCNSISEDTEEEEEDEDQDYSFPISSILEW
Albumin (Bos taurus), sequence (P02769 whole entry, looked up): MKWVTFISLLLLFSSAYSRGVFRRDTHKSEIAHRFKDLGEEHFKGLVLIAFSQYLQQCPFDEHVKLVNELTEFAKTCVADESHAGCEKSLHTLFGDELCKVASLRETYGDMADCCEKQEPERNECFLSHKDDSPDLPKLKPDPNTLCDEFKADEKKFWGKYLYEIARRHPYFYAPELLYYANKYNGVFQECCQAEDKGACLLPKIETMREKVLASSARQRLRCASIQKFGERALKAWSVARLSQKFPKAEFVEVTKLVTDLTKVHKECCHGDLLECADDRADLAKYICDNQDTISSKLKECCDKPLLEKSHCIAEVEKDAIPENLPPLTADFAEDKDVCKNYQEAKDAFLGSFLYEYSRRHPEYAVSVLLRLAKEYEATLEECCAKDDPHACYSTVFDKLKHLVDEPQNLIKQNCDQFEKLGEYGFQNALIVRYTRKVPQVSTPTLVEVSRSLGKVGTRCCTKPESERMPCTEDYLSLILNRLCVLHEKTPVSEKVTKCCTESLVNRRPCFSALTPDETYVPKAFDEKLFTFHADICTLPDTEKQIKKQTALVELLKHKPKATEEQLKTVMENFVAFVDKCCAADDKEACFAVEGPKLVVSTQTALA
Fibroblast growth factor 2 (Homo sapiens), sequence (P09038 whole entry, looked up): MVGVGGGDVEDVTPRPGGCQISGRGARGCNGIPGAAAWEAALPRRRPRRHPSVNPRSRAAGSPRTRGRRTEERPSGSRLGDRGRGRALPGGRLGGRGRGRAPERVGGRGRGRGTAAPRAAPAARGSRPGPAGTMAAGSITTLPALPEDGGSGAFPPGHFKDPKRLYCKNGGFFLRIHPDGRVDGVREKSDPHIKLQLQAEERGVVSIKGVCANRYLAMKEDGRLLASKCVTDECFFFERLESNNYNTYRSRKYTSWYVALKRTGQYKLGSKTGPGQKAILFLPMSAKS
Focal adhesion kinase 1 (Homo sapiens), sequence (Q05397 whole entry, looked up): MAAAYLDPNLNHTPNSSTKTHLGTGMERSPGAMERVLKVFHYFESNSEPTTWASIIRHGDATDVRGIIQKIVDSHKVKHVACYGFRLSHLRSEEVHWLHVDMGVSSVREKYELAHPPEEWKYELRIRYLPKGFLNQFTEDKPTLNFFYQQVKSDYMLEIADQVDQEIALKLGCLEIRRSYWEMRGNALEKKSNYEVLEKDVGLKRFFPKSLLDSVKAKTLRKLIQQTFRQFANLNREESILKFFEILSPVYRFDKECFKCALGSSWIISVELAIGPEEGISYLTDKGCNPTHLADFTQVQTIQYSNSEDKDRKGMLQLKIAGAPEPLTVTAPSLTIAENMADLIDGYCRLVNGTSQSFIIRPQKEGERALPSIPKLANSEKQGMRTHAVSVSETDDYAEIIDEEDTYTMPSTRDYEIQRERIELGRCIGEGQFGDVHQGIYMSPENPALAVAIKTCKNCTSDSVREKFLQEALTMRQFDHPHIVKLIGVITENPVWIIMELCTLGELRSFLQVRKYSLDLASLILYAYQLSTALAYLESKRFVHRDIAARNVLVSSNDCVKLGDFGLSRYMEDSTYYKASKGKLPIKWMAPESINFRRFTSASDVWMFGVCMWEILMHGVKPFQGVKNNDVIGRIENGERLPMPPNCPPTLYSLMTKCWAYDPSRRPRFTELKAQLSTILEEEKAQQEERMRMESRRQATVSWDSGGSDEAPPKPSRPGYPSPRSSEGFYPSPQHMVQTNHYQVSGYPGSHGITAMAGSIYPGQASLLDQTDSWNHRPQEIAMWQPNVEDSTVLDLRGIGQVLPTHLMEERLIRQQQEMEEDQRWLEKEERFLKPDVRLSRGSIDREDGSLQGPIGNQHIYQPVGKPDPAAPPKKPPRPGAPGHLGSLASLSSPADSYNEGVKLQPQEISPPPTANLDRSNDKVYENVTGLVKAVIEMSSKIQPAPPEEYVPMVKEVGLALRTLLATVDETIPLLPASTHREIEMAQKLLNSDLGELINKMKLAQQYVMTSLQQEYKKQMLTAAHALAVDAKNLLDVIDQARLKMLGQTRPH

Regarding `CN1C(=O)C2C(C1=O)C1C=C(c3ccc(CO)cc3)C2C(C2CC2)N1Cc1sc2ccccc2c1Cl` (stereo not given), the composite z-score with Albumin (Bos taurus) turned out to be 0.947; in experiment [2], 0.248; in experiment [3], 0.114; in experiment [4], 0.661; in [5] it was 2.59; in experiment [6], 0.74. Further, the composite z-score with Sam68 (KHDRBS1) was 1.3; in [7] it was -0.124; in [8], 1.21; in experiment [9], 3.31; in [10], 1.26; in [11], 1.89. Further, the composite z-score in experiment [12] turned out to be 0.982; in experiment [13] it was 0.968; in [14] it was 1.06; with Lefty1, 0.453; in experiment [16] it was 1.25. For the same compound, the composite Z-score in [1] is -0.0285 (inactive). The z-score in experiment [15] was 2.26; in [17], -1.75 (inactive).
With `CN(C)CCCCNC(=O)[C@@H]1C[C@@H]2C(=O)N[C@@H](CCCCN)C(=O)N2[C@@H]1c1cccc(OCCO)c1`, the composite z-score with Albumin (Bos taurus) is -0.564; in experiment [2] it was -0.0918; in experiment [3] it was 0.0072; in experiment [4] it was 0.42; in experiment [5], 2.85; in experiment [6], 0.429. The composite z-score in the experiment with Sam68 (KHDRBS1) was -0.266; in experiment [7], -0.0061; in experiment [8], 0.344; in experiment [9] it was 0.117; in [10] it was -0.229; in [11] it was -0.815. Moreover, the composite z-score is -0.581 in experiment [12]; -0.029 in experiment [13]; 0.554 in experiment [14]; -0.382 in the experiment with Lefty1; -0.13 in [16]. The composite Z-score in experiment [1] was 0.703 (inactive). In addition, the z-score in [15] was -0.872; in experiment [17] it was 0.654 (inactive).
`CCCCCCC#C[Si](O[C@H](c1ccccc1)c1cn([C@H](C)c2ccccc2)nn1)(C(C)C)C(C)C`: the composite z-score in the experiment with Albumin (Bos taurus) was 0.672; in [2], 0.155; in [3] it was -0.0843; in experiment [4] it was -0.0858; in experiment [5], 0.19; in [6] it was -0.164. The composite z-score was 0.729 with Sam68 (KHDRBS1); 0.267 in [7]; 0.809 in [8]; 0.475 in [9]; 0.386 in [10]; -0.159 in experiment [11]. In addition, the composite z-score in experiment [12] was determined as 0.574; in experiment [13], 0.441; in [14] it was 0.555; in the experiment on Lefty1, 0.547; in experiment [16], 0.144. The composite Z-score in experiment [1] was 0.282 (inactive). Moreover, the results for the z-score in experiment [15] and in experiment [17] were 3.27 and 0.425 (inactive), respectively.
On to `[N-]=[N+]=Nc1ccccc1[C@@H]1OC(c2ccc(OCCCO)cc2)=N[C@]1(CCS(=O)(=O)c1ccccc1)C(=O)O`, for which the composite z-score with Albumin (Bos taurus) was 0.829; in [2] it was 0.416; in experiment [3] it was -0.0323; in [4] it was 0.683; in [5] it was 1.61; in [6], -0.252. Also, the composite z-score in the experiment on Sam68 (KHDRBS1) is 1.31; in [7], 0.012; in [8] it was 1.15; in experiment [9] it was 1.12; in [10], 1.22; in [11], 0.688. Also, the composite z-score in experiment [12] was 1.03; in experiment [13], 1.25; in experiment [14], 0.933; with Lefty1, 0.874; in experiment [16] it was 0.867. Moreover, the composite Z-score in [1] is 0.834 (inactive). Also, the values for the z-score in [15] and in experiment [17] were -1.83 and -15.1 (active), respectively.
Regarding `CC[C@@H]1C=C(C(=O)O)[C@H](c2ccc(C(C)C)cc2)N1S(=O)(=O)c1ccc(C)cc1`, the composite z-score with Albumin (Bos taurus) is 0.987; in experiment [2], 0.42; in experiment [3], 0.346; in experiment [4] it was 0.796; in experiment [5] it was 2.85; in experiment [6], 1.63. Also, the composite z-score is 1.3 with Sam68 (KHDRBS1); -0.557 in experiment [7]; 1.21 in [8]; 2.08 in [9]; 1.21 in experiment [10]; 1.17 in [11]. Further, the composite z-score was found to be 1.03 in experiment [12]; 0.919 in experiment [13]; 0.52 in experiment [14]; 0.0565 in the experiment on Lefty1; 1.35 in experiment [16]. In addition, in experiment [1], the composite Z-score is 1.1 (inactive). The z-score was -1.25 in experiment [15] and 0.734 (inactive) in experiment [17].
As for `CC(C)[Si]1(C(C)C)O[C@@H](c2ccccc2)c2cc(-c3ccc(-c4ccc(Cl)c(Cl)c4)o3)nc(CCc3ccccc3)c21`, the composite z-score was -1.24 with Albumin (Bos taurus); -0.226 in experiment [2]; -0.148 in [3]; 0.287 in experiment [4]; 0.143 in experiment [5]; 0.312 in experiment [6]. Also, the composite z-score is -0.141 in the experiment on Sam68 (KHDRBS1); -1.59 in experiment [7]; -1.04 in experiment [8]; -0.203 in experiment [9]; -0.339 in [10]; -0.389 in experiment [11]. The composite z-score in [12] is -1.27; in [13], -2.16; in experiment [14] it was -0.614; with Lefty1 it was -1.08; in [16], -1.58. For the same compound, the composite Z-score in [1] was 0.0953 (inactive). Further, the z-score was -0.107 in experiment [15] and -0.7 (inactive) in experiment [17].
